According to PubChem BioAssay (Tox21):
Inconclusive results are not listed. Unmarked numbers belong to inactive results. Active and inactive are the calls of the source. Calls come from the whole dose curve; as a rule, active = well fitted inhibition curve with a large enough effect in the signal ratio in the repeat runs, with a control signal flat; inconclusive = weak or mixed curves, or effect the other way; inactive = flat fitted curve, though single readings scatter; the % refers to the signal ratio.

These compounds were tested against D(2) dopamine receptor (Homo sapiens) (UniProt P14416) (assay: Dopamine D2 receptor (DRD2) small molecule antagonists, cell-based qHTS assay (AID 1963595)). Settings: HEK293-DRD2 cAMP HTRF antagonist mode; series mostly up to 92.4 µM; activity change, negative = inhibition: at the top concentration.
Description: National Center for Advancing Translational Sciences [NCATS]
Division of Preclinical Innovation [DPI]
U.S. Environmental Protection Agency [EPA]
National Institutes of Environmental Health Sciences [NIEHS]
National Toxicology Program [NTP]
U.S. Food and Drug Administration [FDA]
DRD2 is the D2 subtype of the dopamine receptor, which is coupled to Gi subtype of G protein-coupled receptor. This G protein-coupled receptor inhibits adenylyl cyclase activity. The DRD2-HEK293 cell line stably expressing D2 dopamine receptor can be used for screening agonists and antagonists of interactions between D2 and its ligands. The Hek293-DRD2 cAMP assay is based on HTRF technology. It measures changes of cAMP accumulation in response to Gi coupled GPCR activation or inhibition.
Tox21 Assay Protocol Summary:
DRD2-Hek293 cells were dispensed at 600 cells/3uL/well in 1536-well white plates using a Multidrop Dispenser. After the assay plates were incubated at a 37 C/5% CO2 incubator for 24 h, 1 uL of Ro20-1724 at final concentration of 0.1 mM was transferred to the assay plate by a Flying Reagent Dispenser. Following Ro20-1724 addition, 23 nL of compound dissolved in DMSO, positive controls or DMSO only was added to the assay plates via Wako pintool station. The assay plates were incubated at room temperature for 10 min. Next, 1 uL of mixture of NKH477 (final concentration at 200 nM) and quinpirole (final concentration at 12 nM) was added into the plates. After the assay plates were incubated at room temperature for an additional 30 min, 2.5 ul/well of cAMP-d2 and 2.5 ul/well of anti-cAMP-cryptate were added respectively into the assay plates using a Flying Reagent Dispenser. The plates were incubated at room temperature for 1 h. The fluorescence intensity in the plates was measured at 340 nm excitation and 665 & 620 nm emission by an Envision plate reader.
% is set by controls: 0 for no effect and ±100 for the full control effect; potency is the fitted concentration of half-maximal effect.

Chain of D(2) dopamine receptor (Homo sapiens) (P14416 whole entry, looked up): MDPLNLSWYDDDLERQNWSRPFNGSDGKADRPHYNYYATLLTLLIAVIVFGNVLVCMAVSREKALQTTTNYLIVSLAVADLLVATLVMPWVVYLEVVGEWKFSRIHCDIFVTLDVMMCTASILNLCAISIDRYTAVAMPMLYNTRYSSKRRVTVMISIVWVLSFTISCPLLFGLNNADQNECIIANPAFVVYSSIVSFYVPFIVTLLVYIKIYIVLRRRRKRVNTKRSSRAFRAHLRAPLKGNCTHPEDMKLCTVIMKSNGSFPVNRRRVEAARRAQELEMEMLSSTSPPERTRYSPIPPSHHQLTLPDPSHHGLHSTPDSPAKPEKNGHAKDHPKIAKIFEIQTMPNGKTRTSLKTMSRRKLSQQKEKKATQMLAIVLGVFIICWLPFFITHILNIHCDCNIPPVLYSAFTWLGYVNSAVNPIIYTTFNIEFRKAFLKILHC

Structure (SMILES) | activity change, negative = inhibition | Potency
CC(=O)/C(C)=C/C1C(C)=CCCC1(C)C (stereo not given) | 2.48% | 
CSc1ccc2c(c1)C(N1CCN(C)CC1)Cc1ccccc1S2 (stereo not given) |  | 0.0473 µM (active)
O=C(Nc1ccc2c(c1)Cc1ccccc1-2)C(F)(F)F | 4.01% | 
CCCCC[C@H](O)/C=C/[C@H]1[C@H](O)CC(=O)[C@@H]1C/C=C\CCCC(=O)O |  | 0.0075 µM (active)
CC1(C)[C@@H](OC(=O)CCC(=O)O)CC[C@]2(C)[C@H]3C(=O)C=C4[C@@H]5C[C@@](C)(C(=O)O)CC[C@]5(C)CC[C@@]4(C)[C@]3(C)CC[C@@H]12 | 4.55% [at 42.5 µM] | 
N#CCCOCCOCCC#N | 4.73% | 
O=C1NC(=O)C2CC=CCC12 (stereo not given) | 2.69% | 
CN1CCC[C@@H]1c1cccnc1 | 1.69% [at 42.5 µM] | 
COc1ccc(S(=O)(=O)Nc2nnc(CC(C)C)s2)cc1 | -0.178% [at 42.5 µM] | 
COC1CCC=CO1 (stereo not given) | 1.09% | 
COC(=O)[C@@H]1CC2=CC(=O)CC[C@]2(C)[C@@]23O[C@@H]2C[C@@]2(C)[C@@H](CC[C@@]24CCC(=O)O4)[C@H]13 | 5.39% [at 42.5 µM] | 
Nc1ccc2c3c(cccc13)-c1ccccc1-2 | 13.5% | 
O=C(Oc1cccc2cccnc12)c1ccccc1 | 3.75% [at 42.5 µM] | 
Cc1coc2ccccc2c1=O | 1.65% [at 42.5 µM] | 
CCCCOC(=O)c1ccccc1 | 7.39% | 
CC(=O)CCC1=C(C)CCCC1(C)C | 1.24% | 
CS(=O)(=O)CCNCc1ccc(-c2ccc3ncnc(Nc4ccc(OCc5cccc(F)c5)c(Cl)c4)c3c2)o1 | 16.5% [at 42.5 µM] | 
C=C(C)C(=O)OCc1ccccc1 | 17.3% | 
COc1cc([N+](=O)[O-])ccc1N | -3.82% | 
c1coc(Cn2cccc2)c1 | 0.573% | 

Structure (SMILES) | activity change, negative = inhibition | Potency
CC(=O)Oc1ccc2c(c1)CC[C@@H]1[C@@H]2CC[C@]2(C)[C@@H](O)CC[C@@H]12 | -0.883% [at 42.5 µM] | 
CC1(C)CCC(C)(C)c2cc(C(=O)Nc3ccc(C(=O)O)cc3)ccc21 | -1.59% | 
CC(=O)Oc1ccc(C(=C2CCCCC2)c2ccc(OC(C)=O)cc2)cc1 | 2.69% [at 42.5 µM] | 
CN(C(=O)CN(CCO)CC(=O)N(C)C(C)(C)Cc1ccccc1)C(C)(C)Cc1ccccc1 | -26.5% [at 42.5 µM] | 
COc1ccc2ccccc2c1 | -0.859% | 
O=CNc1ccccc1 | -4.61% | 
Cc1ncc([C@@H](CCCCCCc2ccc3c(n2)NCCC3)CC(=O)O)cn1 | 2.53% | 
CCCCCOC(=O)Nc1nc(=O)n([C@@H]2O[C@H](C)[C@@H](O)[C@H]2O)cc1F | 4.12% [at 42.5 µM] | 
OC/C(Br)=C(\Br)CO | -0.541% | 
CN(C)CC[C@@H](c1ccc(Cl)cc1)c1ccccn1 | -0.769% [at 42.5 µM] | 
CC[C@@]1(O)C(=O)OCc2c1cc1n(c2=O)Cc2cc3c(CN(C)C)c(O)ccc3nc2-1 | 1.14% [at 42.5 µM] | 
C=C(C)[C@@H]1CC=C(C)CC1 | -0.412% | 
CN1CCCN(C(c2ccccc2)c2ccc(Cl)cc2)CC1 (stereo not given) |  | 26.6 µM (active)
Cc1cc(-c2ccc(N=Nc3cc(S(=O)(=O)O)c4ccccc4c3N)c(C)c2)ccc1N=Nc1cc(S(=O)(=O)O)c2ccccc2c1N | 0.671% | 
CN(c1nccc(=O)[nH]1)C1CCN(c2nc3ccccc3n2Cc2ccc(F)cc2)CC1 | -0.247% [at 42.5 µM] | 
CCCCCCCCCCCCCCOS(=O)(=O)O | -16.5% | 
O=C1CCC/C=C\CCCCCCCCCC1 | -6.28% | 
CS(C)=O | 5.4% | 
CC(C)(CO)[C@@H](O)C(=O)NCCCO | -7.72% [at 42.5 µM] | 
COCCCOCCCOC | 10.6% | 
